The panel holds about 83,000 compounds, 20% with a hit somewhere; the sample as a whole holds those more often.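 A percent growth of 40 corresponds to 60% growth inhibition; 0 means no net growth; -100 means all cells died. Active threshold: below 10.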 Unmarked numbers belong to inactive results. Activity calls are given as the source filed them.
What was measured:
Test in all cases: NCI-60 one-dose screen, 48 h (100 = growth as untreated, 0 = no growth, -100 = all killed)
Settings in all cases: 10 µM unless noted
[1] = tested on: SK-MEL-2 melanoma
[2] = tested on: EKVX NSCLC
[3] = tested on: SN12C renal
[4] = tested on: TK-10 renal
[5] = tested on: ACHN renal
[6] = tested on: CAKI-1 renal
[7] = tested on: CCRF-CEM leukemia
[8] = tested on: MOLT-4 leukemia
[9] = tested on: A498 renal
[10] = tested on: UO-31 renal

Row | SMILES | growth [1] | growth [2] | growth [3] | growth [4] | growth [5] | growth [6] | growth [7] | growth [8] | growth [9] | growth [10]
1 | C/C=C(\C)C(C(=O)NC1CCCCC1)N(C(=O)C1CCc2cc(F)ccc2O1)c1ccc([N+](=O)[O-])cc1 (centres undefined) | 99.6% | 84.2% | 93.4% | 89.9% | 89.7% | 80.2% | 97.3% | 76.4% | – | –
2 | N#Cc1nc(-c2cccc(Br)c2)cc(-c2ccc(Nc3nc(N4CCCCC4)nc(N4CCCCC4)n3)cc2)c1N | -10.7% (active) | 5.85% (active) | 16.7% | -87.8% (active) | -96.3% (active) | -75.5% (active) | 11.4% | – | – | –
3 | COC(=O)C(CCC(=O)CCl)N1C(=O)c2ccccc2C1=O (centres undefined) | 67.4% | 108% | 69.9% | 54% | 71.2% | 67.9% | 5.21% (active) | 42.6% | 123% | –
4 | O=C(NNC(=S)Nc1ccccc1)c1ccc(Nc2ncnc3c2cnn3-c2cccc(Br)c2)cc1 | 105% | – | 96.1% | 106% | 106% | 93.4% | 108% | 104% | 102% | 82.3%
5 | COc1ccc(-c2cnc3ccnn3c2-c2cc(OC)c(OC)c(OC)c2)cc1 | 36.9% | – | 42% | 59.6% | 47.3% | 46.5% | 16.3% | 46.7% | -5.57% (active) | 48.3%
6 | C/C(=N\NC(=S)N1CCCCC1)c1ccccn1 | 34.3% | -4.33% (active) | 21% | 22.4% | 17.3% | -4% (active) | – | -3.73% (active) | -13.5% (active) | –
7 | Cc1cc(-c2nnc(/C=C/c3ccc4c(c3)OCO4)o2)n[nH]1 | 30.1% | 90.6% | – | 81.8% | 95.7% | 59.8% | 58.1% | – | 73.2% | 70.1%
8 | O=C(Nc1ccc(Cl)c(C(F)(F)F)c1)c1ccc(Nc2ccc(Cl)nn2)cc1 | 83.3% | 55.7% | – | 68.1% | 52.4% | – | 44.8% | 43.7% | 51.6% | 0.31% (active)
9 | COc1ccc2[nH]cc(/C=C3\C(=O)Nc4ccccc43)c2c1 | 12.6% | 49% | 49.5% | 53% | 34.6% | -0.757% (active) | 14% | 1.26% (active) | 40.5% | –
10 | Cn1nc(C(F)(F)F)cc1-c1c[nH]c(OCc2ccc(Cl)cc2)c(-c2ccc(Cl)c(C(F)(F)F)c2)c1=O | -31.4% (active) | – | 4.1% (active) | 3.46% (active) | -15.8% (active) | -22.7% (active) | 10.5% | -9.43% (active) | -60.9% (active) | -1.38% (active)
11 | COc1ccc(NC(=O)C2c3ccccc3C(=O)N(CC(C)C)C2c2cccs2)cc1 (centres undefined) | 102% | – | 92.1% | 97.8% | 97.3% | 92.2% | 92.7% | 98.6% | 86.7% | 108%
12 | C#CC[C@@H]1C[C@]2(C)[C@H]3CC=C4[C@H]5CC(C)(C)CC[C@]5(C(=O)NCCCCN)CC[C@@]4(C)[C@]3(C)CC[C@H]2C(C)(C)[C@H]1OC(C)=O | 98.9% | 81.1% | -51.2% (active) | -27.5% (active) | -91.6% (active) | -70% (active) | 17.9% | 12.2% | 104% | –
13 | CN1CCN(Cc2ccc(NC(=O)c3cncc(C#Cc4ncc5ccccn45)c3)cc2C(F)(F)F)CC1 | -8.17% (active) | 43.9% | 24% | 53.4% | 13.1% | 1.78% (active) | 8.69% (active) | 17.8% | 11.4% | –
14 | Fc1cc(-c2nnc3sc(-c4ccc(Cl)cc4)nn23)c(Cl)cc1Cl | 95.7% | 96.2% | – | 99.9% | 101% | – | -75.3% (active) | 60.6% | 97.8% | 78.1%
15 | OC(c1cc2cc(Cl)ccc2c2cc(C(F)(F)F)ccc12)C1CCCCN1 (centres undefined) | -92% (active) | -40.4% (active) | – | -96.4% (active) | -78.2% (active) | -74.2% (active) | -61.2% (active) | -69.3% (active) | 27.2% | -88.2% (active)
16 | CN(C)c1ccc(Nc2c3ccccc3nc3ccccc23)cc1 | 40.1% | – | 16.4% | 34.1% | -18.8% (active) | -13.5% (active) | 19.9% | 6.01% (active) | 14.2% | -31% (active)
17 | NC(N)=N/N=C\c1ccc(OCc2ccccc2)cc1 | 86.6% | 88.6% | 79.5% | 73.4% | 75.7% | – | 72.3% | 73.8% | – | –
18 | Oc1c(C(c2ccc(F)cc2)N2CCCCC2)ccc2cncnc12 (centres undefined) | -16.6% (active) | 16.9% | – | 9.03% (active) | 10.9% | 19% | 18.5% | 13.1% | -8.07% (active) | 11%
19 | COc1cccc(/C=N/N=C(N)N)c1 | 107% | 102% | 95.2% | 113% | 100% | 104% | 108% | 115% | 78% | –
20 | COc1ccc(NC(=O)/C=C/c2ccc(Cl)c(Cl)c2)cn1 | 101% | 83.7% | – | 78.3% | 93.4% | 59.3% | 32.9% | 44.4% | 65.6% | 74.1%
21 | c1ccc(C(CC2=NCCCN2)c2ccccc2)cc1 | 108% | 97.2% | 90.9% | 110% | 104% | 97.6% | 9.65% (active) | 92.7% | 111% | –
22 | CSC1=NC(=Nc2c(C)cccc2C)C2(CCC(C(C)(C)C)CC2)N1c1ccc(Cl)cc1 (centres undefined) | 49.9% | – | 42.1% | 61.3% | 34.5% | 12% | 36.9% | 23.5% | 71.5% | 34.8%
23 | CCN(CC)CCCC(C)N/C(c1cccc(OC)c1)=c1\c(=O)[nH]n(-c2c3ccccc3nc3ccccc23)c(=O)\c1=C(/NC(C)CCCN(CC)CC)c1cccc(OC)c1 (centres undefined) | -75.2% (active) | – | 5.78% (active) | -23% (active) | -61.8% (active) | 1.65% (active) | – | – | -85.9% (active) | -48.5% (active)
24 | Nc1cccc(S(=O)(=O)c2cccc(N)c2)c1 | 116% | – | 112% | 123% | 102% | 98.4% | 102% | 10.4% | 108% | 95.8%
25 | O=C(OCc1ccc2c(Br)cc(Br)c(O)c2n1)c1cc2ccccc2[nH]1 | -20.6% (active) | – | -79.2% (active) | -94.2% (active) | -100% (active) | -97.6% (active) | 2.81% (active) | -8.64% (active) | -1.86% (active) | -100% (active)
26 | Cn1nc(C(F)(F)F)cc1-c1cc(Cl)c(OCc2ccc(Cl)cc2)c(-c2ccc(Cl)c(C(F)(F)F)c2)c1O | -33.8% (active) | – | 5.76% (active) | 2.92% (active) | -11.4% (active) | -19.2% (active) | 9.85% (active) | -14.2% (active) | -41.9% (active) | 0.656% (active)
27 | CC(C)N1CCN(c2ccncc2S(=O)(=O)N2CCN(C)CC2)CC1 | 107% | – | 98.4% | 101% | 101% | 98.5% | 98.4% | 104% | 107% | 87.3%
28 | CCN(CC)CCCC(C)Nc1cnc(C(=O)Nc2ccc(Cl)c3cccnc23)cn1 (centres undefined) | 57.8% | – | 31.7% | 57.6% | -54.8% (active) | 23.1% | 5.29% (active) | 2.9% (active) | 54% | 23.8%
29 | Oc1c(-c2cc(C(F)(F)F)[nH]n2)cc(Cl)c(OCc2ccc(Cl)cc2)c1-c1ccc(Cl)c(C(F)(F)F)c1 | -40.9% (active) | – | 5.54% (active) | 7.21% (active) | 0.909% (active) | -15.7% (active) | 5.04% (active) | -14.8% (active) | -51.1% (active) | -27.6% (active)
30 | O=[N+]([O-])c1cccc([I+]c2ccccc2)c1 | 76.1% | – | 52.4% | 67.5% | 63.3% | 46% | 15.8% | 12.6% | 40.5% | 43.6%
